Data taken from PubChem BioAssay (NCATS).
Inconclusive results are not listed. A call without a number means that no potency is given here. Activity calls are given as the source filed them. Calls follow the shape of the dose curve; as a rule, active = well fitted curve in the direction sought with a large enough effect; inconclusive = small, poorly fitted or top-dose-only effect, or another doubt; inactive = no such curve, though single readings can be large; an effect the other way counts as inactive or inconclusive.

Biological target: Calcium and integrin-binding protein 1 (Homo sapiens) (UniProt Q99828)
Assay: Primary qHTS for Identification of Calcium Integrin Binding Protein 1 (CIB1) Competitor (AID 1508620);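 also: GST tagged CIB1 binding a fluorescein labelled alphaIIb integrin peptide tracer; top concentration of the series differs between compounds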
Settings: CIB1-GST / FITC-alphaIIb peptide fluorescence polarization; series mostly up to 57.7 µM
In short: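 Fluorescence polarization competition: GST-tagged CIB1 (1 uM final) preincubated with compound 15 min at room temperature, then FITC-labelled alphaIIb peptide (100 nM final) added. After 15 min at room temperature, polarization read at Ex 480/Em 540.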

Chain of Calcium and integrin-binding protein 1 (Homo sapiens) (Q99828 whole entry, looked up): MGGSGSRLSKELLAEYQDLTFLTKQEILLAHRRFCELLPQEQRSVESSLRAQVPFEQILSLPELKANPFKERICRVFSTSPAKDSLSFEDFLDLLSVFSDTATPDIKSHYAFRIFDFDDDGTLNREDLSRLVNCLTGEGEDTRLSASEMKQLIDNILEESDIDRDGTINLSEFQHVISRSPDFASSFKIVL

Row | Structure (SMILES) | Potency
1 | O=c1ccn([C@@H]2O[C@H](CO)[C@H](O)[C@H]2O)c(=O)[nH]1 | inactive
2 | CC(C)(C)C(=O)Oc1ccc2c(c1)nc(NC(=O)c1cccc([N+](=O)[O-])c1)n2CCCO | inactive
3 | CCC(=O)O[C@]1(C(=O)CO)CC[C@H]2[C@@H]3CCC4=CC(=O)CC[C@]4(C)[C@@H]3CC[C@@]21C | inactive

System: not listed separately
Assay: Counterscreen qHTS for small molecule stabilizers of the endoplasmic reticulum resident proteome: GLuc-NoTag assay (AID 1508627); also: potency is read from the fitted curve at half-maximal effect
Settings: Gaussia luciferase NoTag secretion counterscreen, luminescence, thapsigargin 100 nM for final 4 h; series mostly up to 76.4 µM
In short: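 SH-SY5Y cells stably expressing constitutively secreted GLuc without SERCaMP tag, exposed to compound for 19 hr, then to 100 nM thapsigargin for 4 hr at 37C. Medium luciferase was read by coelenterazine luminescence without lysis.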

Row | Structure (SMILES) | Potency
4 | O=C1c2ccccc2-[n+]2ccc3c([nH]c4ccccc43)c21 | 2000 nM (active)
5 | C=C1C(=O)OC2C=C(C)CCC=C(C)CCC12 (configuration not stated) | inactive
6 | CC[C@H]1OC(=O)[C@H](C)[C@@H](O[C@H]2C[C@@](C)(OC)[C@@H](O)[C@H](C)O2)[C@H](C)[C@@H](O[C@@H]2O[C@H](C)C[C@H](N(C)C)[C@@H]2O)[C@](C)(O)C[C@@H](C)CN(C)[C@H](C)[C@@H](O)[C@]1(C)O | inactive
7 | O=c1ccn([C@@H]2O[C@H](CO)[C@H](O)[C@H]2O)c(=O)[nH]1 | inactive

System: not listed separately
Assay: Cell Viability qHTS for small molecule stabilizers of the endoplasmic reticulum resident proteome (AID 1508629);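 also: compound exposure about 46 h in total before the viability read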; also: potency is read from the fitted curve at half-maximal effect;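 as to max response: human SH-SY5Y neuroblastoma cells carrying the GLuc-SERCaMP reporter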
Settings: cell viability counter-screen, 100 nM thapsigargin for final 4 h
Description: Assay Provider: Brandon K. Harvey Ph.D.
National Institute on Drug Abuse, National Institutes of Health, Baltimore, MD
Endoplasmic reticulum (ER) dysregulation is associated with human pathologies including neurodegenerative, cardiovascular, muscular, and diabetic conditions. Maintenance of ER calcium is critical for functions of the ER and its depletion can lead to loss of ER resident proteins, in a process termed exodosis. Therapeutic compounds capable of attenuating the redistribution of ER proteins under pathological conditions may slow or stop disease progression. To identify such compounds, we performed a quantitative high-throughput screen (qHTS) using the SERCaMP assay, which monitors secretion of ER resident proteins triggered by calcium depletion.
SERCaMP was initially developed as a reporter of ER calcium homeostasis using a Gaussia luciferase with a modified signal peptide and carboxy-terminus (GLuc-SERCaMP), modifications that confer secretion of the reporter in response to ER calcium depletion (Henderson et al., 2014). The assay was used to screen 9,501 compounds, including a collection of drugs approved by the FDA (US), EMA (EU), NHI (Japan), and HC (Canada) regulatory agencies (Huang et al., 2011). Since the SERCaMP reporter reflects the exodosis phenomenon (Trychta et al., 2018a), compounds identified in the screen have the potential to prevent exodosis by different mechanisms such as stabilizing ER calcium or augmenting ERS retrieval.
1. Henderson, M.J., Wires, E.S., Trychta, K.A., Richie, C.T., and Harvey, B.K. (2014). SERCaMP: a carboxy-terminal protein modification that enables monitoring of ER calcium homeostasis. Mol Biol Cell 25, 2828-2839.
2. Huang, R., Southall, N., Wang, Y., Yasgar, A., Shinn, P., Jadhav, A., Nguyen, D.T., and Austin, C.P. (2011). The NCGC pharmaceutical collection: a comprehensive resource of clinically approved drugs enabling repurposing and chemical genomics. Sci Transl Med 3, 80ps16.
3. Trychta, K.A., Back, S., Henderson, M.J., and Harvey, B.K. (2018a). KDEL Receptors Are Differentially Regulated to Maintain the ER Proteome under Calcium Deficiency. Cell Rep 25, 1829-1840 e1826.
SEQUENCE No. (1, 2, 3, etc.); […] (e.g., Cells, Incubation, Reagent, etc.); VALUE and DESCRIPTION.
1; Reagent; 5 uL; 1000 SH-SY5Y cells per wells
3; Compound; 23 nL; Control inhibitor / compound library
5; Reagent; 100 nM; Thapsigargin
7; Reagent; 5 uL; CellTiter-Glo (Promega)
8; Time; 10 min; room temperature
9; Detection; Luminescence; ViewLux imaging system
NOTES (numbers refer to sequence above) […]
7; Cell viability was measured using the CellTiter-Glo Luminescent Cell Viability Assay (Promega). […]
9; Luminescence was measured using a ViewLux CCD imaging system (Perkin Elmer) equipped with clear filters.

Row | Structure (SMILES) | Potency | max response
8 | O=C1c2ccccc2-[n+]2ccc3c([nH]c4ccccc43)c21 | 1000 nM (active) | 
9 | Cn1cc(C=C2C(=O)Nc3cccnc32)c2ccccc21 |  | 16.6% (inactive)
10 | Nc1ncnc2c1ncn2[C@@H]1O[C@H](CO)C[C@@H]1O |  | 15.2% (inactive)

System: not listed separately
Assay: Primary qHTS for small molecule stabilizers of the endoplasmic reticulum resident proteome: Secreted ER Calcium Modulated Protein (SERCaMP) assay (AID 1508630); also: potency is read from the fitted curve at half-maximal effect
Settings: SH-SY5Y GLuc-SERCaMP (Gaussia luciferase released on ER calcium loss) secretion, thapsigargin, luminescence; series mostly up to 38.4 µM
In short: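 GLuc-SERCaMP-expressing SH-SY5Y cells, pretreated 16 h with compound, are challenged with thapsigargin to empty ER calcium stores; after 4 h, coelenterazine is added directly to the medium and luminescence is imaged.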

Row | Structure (SMILES) | Potency
11 | O=C1c2ccccc2-[n+]2ccc3c([nH]c4ccccc43)c21 | 10600 nM (active)
12 | CC1(C)CCC[C@@]2(C)[C@@H]1CC[C@@]1(C)OC(=O)C[C@H]21 | inactive
13 | COc1ccc(-c2coc3cc(O)ccc3c2=O)cc1 | inactive
14 | COc1ccc2c3c1OC1C[C@@H](O)C=C[C@@]31CCN(C)C2 (some centres not stated) | inactive
15 | C[C@]12CC[C@@H]3c4ccc(O)cc4CC[C@H]3[C@H]1C[C@@H](O)[C@H]2O | inactive
16 | CC(=Cc1ccccc1)C=C1SC(=S)N(CC(=O)O)C1=O | inactive
17 | NC[C@@H]1O[C@@H](O[C@H]2[C@@H](O)[C@H](O[C@@H]3[C@@H](O)[C@@H](N)C[C@H](N)[C@H]3O[C@H]3O[C@H](CN)[C@@H](O)[C@@H](O)[C@H]3N)O[C@H]2CO)[C@H](N)[C@@H](O)[C@@H]1O | inactive
18 | CC1(C)O[C@H]2C[C@@H]3[C@H]4CCC5=CC(=O)C=C[C@]5(C)[C@@]4(F)[C@@H](O)C[C@]3(C)[C@]2(C(=O)CO)O1 | inactive
19 | CC(C)(C)OC(=O)N[C@H]1CCCCCC=C[C@@H]2C[C@@]2(C(=O)NS(=O)(=O)C2CC2)NC(=O)[C@@H]2C[C@@H](OC(=O)N3Cc4cccc(F)c4C3)CN2C1=O | inactive
20 | CCOC(=O)O[C@]1(C(=O)OCCl)CC[C@@H]2[C@H]3CCC4=CC(=O)C=C[C@]4(C)[C@@H]3[C@@H](O)C[C@@]21C | inactive
21 | O=C1NC(=O)C(=Cc2cccc(C(F)(F)F)c2)S1 | inactive
22 | CC=CC(=O)N(CC)c1ccccc1C | inactive
23 | COCCCCC(=NOCCN)c1ccc(C(F)(F)F)cc1 | inactive
24 | COc1ccc(-c2oc3c(CC=C(C)C)c(OC4O[C@H](CO)[C@@H](O)[C@H](O)[C@@H]4O)cc(O)c3c(=O)c2OC2O[C@@H](C)[C@H](O)[C@@H](O)[C@@H]2O)cc1 (some centres not stated) | inactive
25 | N#CC1(c2ccc(NC(=O)c3cccnc3NCc3ccncc3)cc2)CCCC1 | inactive
26 | C[C@]12CCC3c4ccc(O)cc4CCC3C1CCC2=O (some centres not stated) | inactive

Row | Structure (SMILES) | Potency
27 | O=C(NCc1ccncc1)C12C[C@H]3C[C@@H](C1)CC(c1ccc(Cl)cc1)(C3)C2 | inactive
28 | CNC(=O)c1ccccc1Sc1ccc2c(C=Cc3ccccn3)n[nH]c2c1 | inactive
29 | C[C@H]1[C@H](NC(=O)C(=NOC(C)(C)C(=O)O)c2csc(N)n2)C(=O)N1S(=O)(=O)O | inactive
30 | Nc1ncnc2c1ncn2[C@@H]1O[C@H](CO)C[C@@H]1O | inactive
31 | CO[C@H]1C=CC=C(C)C(=O)NC2=CC(=O)C(NCCN(C)C)=C(C[C@@H](C)C[C@H](OC)[C@@H](O)[C@@H](C)C=C(C)[C@@H]1OC(N)=O)C2=O | inactive
32 | O=C(O)c1ccc(-c2cc3cccnc3c(-c3ccc4nonc4c3)n2)cc1 | inactive
33 | NC(=O)NN=Cc1ccc([N+](=O)[O-])o1 | inactive
34 | O=C1c2c(O)cc(O)cc2O[C@H](c2cc(O)c(O)c(O)c2)[C@H]1O | inactive
35 | Cc1ccc(/C=N/NC(=O)c2ccccc2Oc2ccccc2)o1 | inactive
36 | CC[C@H]1OC(=O)[C@H](C)[C@@H](O[C@H]2C[C@@](C)(OC)[C@@H](O)[C@H](C)O2)[C@H](C)[C@@H](O[C@@H]2O[C@H](C)C[C@H](N(C)C)[C@@H]2O)[C@](C)(O)C[C@@H](C)CN(C)[C@H](C)[C@@H](O)[C@]1(C)O | inactive
37 | CC=CCC=CCCC(=O)[C@H]1O[C@@H]1C(N)=O | inactive
38 | N#CC(=C(N)Sc1ccccc1N)C(C#N)=C(N)Sc1ccccc1N | inactive
39 | C[N+]1(C)[C@@H]2CC(OC(=O)[C@H](CO)c3ccccc3)C[C@H]1[C@H]1O[C@@H]12 (some centres not stated) | inactive
40 | O=c1ccn([C@@H]2O[C@H](CO)[C@H](O)[C@H]2O)c(=O)[nH]1 | 1680 nM (active)
41 | CC(C)(C)C(=O)Oc1ccc2c(c1)nc(NC(=O)c1cccc([N+](=O)[O-])c1)n2CCCO | inactive
42 | CCC(=O)O[C@]1(C(=O)CO)CC[C@H]2[C@@H]3CCC4=CC(=O)CC[C@]4(C)[C@@H]3CC[C@@]21C | inactive
